# Measured values taken from PMC7862700, “An all-to-all approach to the identification of sequence-specific readers for epigenetic DNA modifications on cytosine”.
# What was measured:
# Assay in all cases: DAPPL (digital affinity profiling via proximity ligation, sequencing); 10 mM Tris-HCl pH 7.5, 50 mM NaCl, 1 mM DTT, 4% glycerol, room temperature, 30 min; GST-TFs on glutathione beads, 16-mer random dsDNA library, 0.1% formaldehyde crosslink after washing; high values mean tight binding
# Details in all cases: protein: recombinant; tags: N-terminal GST; dsDNA, one strand shown
# FLI1 = biological target: T1, FLI1 (Homo sapiens, UniProt Q01543 1-452)
# T1 sequence: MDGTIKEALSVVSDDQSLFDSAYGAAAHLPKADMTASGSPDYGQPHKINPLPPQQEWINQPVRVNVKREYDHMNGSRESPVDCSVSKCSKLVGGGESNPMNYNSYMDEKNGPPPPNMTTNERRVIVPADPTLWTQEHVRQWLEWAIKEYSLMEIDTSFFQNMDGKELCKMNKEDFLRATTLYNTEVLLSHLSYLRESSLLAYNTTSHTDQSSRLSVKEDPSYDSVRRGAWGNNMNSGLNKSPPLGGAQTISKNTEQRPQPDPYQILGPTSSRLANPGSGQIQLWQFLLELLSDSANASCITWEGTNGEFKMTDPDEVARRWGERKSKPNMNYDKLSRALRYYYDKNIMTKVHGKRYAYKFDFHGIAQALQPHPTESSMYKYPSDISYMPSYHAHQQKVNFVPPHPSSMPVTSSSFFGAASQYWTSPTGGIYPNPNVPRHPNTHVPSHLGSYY
# Procedure, shortened: (§1)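 Human transcription factors were made in yeast as GST fusions, captured on glutathione beads and barcoded with DNA. With a tag-only sample included, the pool was incubated with 200 nmole of a random double-stranded 16-mer DNA library in Tris/NaCl/DTT/glycerol buffer at room temperature for 30 min, then crosslinked with 0.1% formaldehyde after washing, ligated by proximity, amplified and sequenced. For binding signal, each hexamer's read frequency for a factor is divided by its frequency for the tag-only sample.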
# ELK1 = biological target: T2, ELK1 (Homo sapiens, UniProt P19419 1-428)
# T2 sequence: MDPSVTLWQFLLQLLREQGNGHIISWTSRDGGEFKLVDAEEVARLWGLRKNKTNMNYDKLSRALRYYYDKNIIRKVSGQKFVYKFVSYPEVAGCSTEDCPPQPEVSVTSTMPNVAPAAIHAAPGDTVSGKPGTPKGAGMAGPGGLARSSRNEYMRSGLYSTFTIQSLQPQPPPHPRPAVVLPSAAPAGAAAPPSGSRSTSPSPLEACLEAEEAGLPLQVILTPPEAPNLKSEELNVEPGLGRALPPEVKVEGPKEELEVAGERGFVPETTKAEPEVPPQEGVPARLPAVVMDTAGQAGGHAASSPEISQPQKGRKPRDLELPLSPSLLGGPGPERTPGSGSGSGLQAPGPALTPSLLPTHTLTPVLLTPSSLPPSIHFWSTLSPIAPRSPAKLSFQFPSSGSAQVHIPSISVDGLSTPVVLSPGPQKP
# Procedure, shortened: as §1
# GABPA = biological target: T3, GABPA (Homo sapiens, UniProt Q06546 1-454)
# T3 sequence: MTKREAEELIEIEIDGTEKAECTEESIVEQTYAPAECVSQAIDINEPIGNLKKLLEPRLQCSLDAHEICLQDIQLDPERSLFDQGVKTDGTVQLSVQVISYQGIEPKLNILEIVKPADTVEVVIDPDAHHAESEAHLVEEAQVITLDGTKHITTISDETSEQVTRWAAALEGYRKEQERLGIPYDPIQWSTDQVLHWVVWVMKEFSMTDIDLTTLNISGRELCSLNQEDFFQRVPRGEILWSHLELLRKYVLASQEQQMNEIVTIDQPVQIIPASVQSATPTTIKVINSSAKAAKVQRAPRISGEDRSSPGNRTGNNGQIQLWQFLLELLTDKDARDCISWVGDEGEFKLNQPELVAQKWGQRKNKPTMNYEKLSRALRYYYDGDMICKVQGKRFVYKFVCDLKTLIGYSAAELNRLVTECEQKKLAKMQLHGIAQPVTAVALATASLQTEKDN
# Procedure, shortened: as §1
# ELF1 = ELF1 (Homo sapiens, UniProt P32519 1-619)
# Chain of ELF1 (P32519 whole entry): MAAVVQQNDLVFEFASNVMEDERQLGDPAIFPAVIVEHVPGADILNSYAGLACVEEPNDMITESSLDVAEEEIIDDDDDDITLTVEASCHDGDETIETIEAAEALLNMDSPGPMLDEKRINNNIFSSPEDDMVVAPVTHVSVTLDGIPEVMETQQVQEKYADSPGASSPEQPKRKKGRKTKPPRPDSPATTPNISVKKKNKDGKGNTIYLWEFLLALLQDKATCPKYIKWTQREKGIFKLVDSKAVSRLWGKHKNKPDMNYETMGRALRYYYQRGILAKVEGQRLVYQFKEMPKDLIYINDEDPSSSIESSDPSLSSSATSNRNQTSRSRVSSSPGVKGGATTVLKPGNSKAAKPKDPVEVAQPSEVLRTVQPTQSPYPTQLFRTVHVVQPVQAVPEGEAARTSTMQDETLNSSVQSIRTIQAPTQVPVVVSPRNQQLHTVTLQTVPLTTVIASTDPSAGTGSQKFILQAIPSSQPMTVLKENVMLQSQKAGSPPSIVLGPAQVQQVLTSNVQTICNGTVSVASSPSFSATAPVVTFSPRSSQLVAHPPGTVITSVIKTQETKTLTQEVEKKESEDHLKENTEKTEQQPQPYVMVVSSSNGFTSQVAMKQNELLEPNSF
# Procedure, shortened: as §1
# EHF = biological target: T4, EHF (Homo sapiens, UniProt Q9NZC4 1-300)
# T4 sequence: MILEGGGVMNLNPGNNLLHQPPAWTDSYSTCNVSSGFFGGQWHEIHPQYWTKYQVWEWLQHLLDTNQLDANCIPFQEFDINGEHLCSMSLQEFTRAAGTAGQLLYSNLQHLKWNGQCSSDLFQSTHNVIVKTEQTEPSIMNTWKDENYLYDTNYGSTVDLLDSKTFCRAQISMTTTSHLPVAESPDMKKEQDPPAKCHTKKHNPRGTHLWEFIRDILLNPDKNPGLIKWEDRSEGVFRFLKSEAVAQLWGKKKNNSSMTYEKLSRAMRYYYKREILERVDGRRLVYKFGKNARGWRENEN
# Procedure, shortened: as §1
# SPIB = SPIB (Homo sapiens, UniProt Q01892 1-262)
# Chain of SPIB (Q01892 whole entry): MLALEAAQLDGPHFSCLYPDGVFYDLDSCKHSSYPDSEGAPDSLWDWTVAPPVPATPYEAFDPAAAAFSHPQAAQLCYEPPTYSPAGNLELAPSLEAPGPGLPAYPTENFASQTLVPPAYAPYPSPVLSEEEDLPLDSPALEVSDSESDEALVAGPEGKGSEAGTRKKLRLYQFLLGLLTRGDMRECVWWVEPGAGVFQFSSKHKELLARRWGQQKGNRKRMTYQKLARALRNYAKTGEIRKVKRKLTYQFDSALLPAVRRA
# Procedure, shortened: as §1
# ELK3 = biological target: T5, ELK3 (Homo sapiens, UniProt P41970 1-407)
# T5 sequence: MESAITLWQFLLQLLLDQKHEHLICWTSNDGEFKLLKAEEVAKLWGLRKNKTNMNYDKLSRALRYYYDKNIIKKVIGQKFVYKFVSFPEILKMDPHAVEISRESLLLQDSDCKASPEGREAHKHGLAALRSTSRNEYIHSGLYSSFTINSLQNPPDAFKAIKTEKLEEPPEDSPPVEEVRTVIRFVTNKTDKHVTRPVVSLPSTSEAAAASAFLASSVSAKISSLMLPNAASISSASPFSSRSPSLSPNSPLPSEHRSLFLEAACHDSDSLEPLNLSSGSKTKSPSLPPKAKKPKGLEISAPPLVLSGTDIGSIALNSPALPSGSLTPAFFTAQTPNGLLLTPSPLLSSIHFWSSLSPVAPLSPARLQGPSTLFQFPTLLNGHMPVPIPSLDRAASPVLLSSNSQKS
# Procedure, shortened: as §1
# SPIC = biological target: T6, SPIC (Homo sapiens, UniProt Q8N5J4 1-248)
# T6 sequence: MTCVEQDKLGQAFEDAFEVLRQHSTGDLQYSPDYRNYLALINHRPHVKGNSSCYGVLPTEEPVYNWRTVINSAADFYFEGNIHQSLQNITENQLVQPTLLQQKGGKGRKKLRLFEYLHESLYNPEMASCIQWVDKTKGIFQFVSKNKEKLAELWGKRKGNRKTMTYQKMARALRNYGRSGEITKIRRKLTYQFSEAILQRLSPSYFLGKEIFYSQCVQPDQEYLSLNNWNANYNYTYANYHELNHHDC
# Procedure, shortened: as §1
# ELF4 = ELF4 (Homo sapiens, UniProt Q99607 1-663)
# Chain of ELF4 (Q99607 whole entry): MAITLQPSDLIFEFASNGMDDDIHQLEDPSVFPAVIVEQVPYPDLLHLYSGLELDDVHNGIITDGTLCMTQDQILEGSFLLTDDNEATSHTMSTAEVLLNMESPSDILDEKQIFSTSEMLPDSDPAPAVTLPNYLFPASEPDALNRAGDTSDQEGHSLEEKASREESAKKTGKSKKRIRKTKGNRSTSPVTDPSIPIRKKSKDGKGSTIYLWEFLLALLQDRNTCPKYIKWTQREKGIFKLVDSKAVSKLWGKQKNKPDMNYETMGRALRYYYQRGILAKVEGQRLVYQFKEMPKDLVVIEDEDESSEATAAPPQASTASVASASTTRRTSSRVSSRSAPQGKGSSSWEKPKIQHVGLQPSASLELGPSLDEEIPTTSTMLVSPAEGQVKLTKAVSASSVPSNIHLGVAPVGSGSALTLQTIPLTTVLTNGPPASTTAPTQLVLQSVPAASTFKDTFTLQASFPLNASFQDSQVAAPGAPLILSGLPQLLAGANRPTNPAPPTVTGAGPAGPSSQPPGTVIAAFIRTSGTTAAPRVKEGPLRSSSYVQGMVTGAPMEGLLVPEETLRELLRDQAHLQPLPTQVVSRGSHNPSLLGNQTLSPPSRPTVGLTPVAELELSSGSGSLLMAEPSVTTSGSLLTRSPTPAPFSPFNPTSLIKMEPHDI
# Procedure, shortened: as §1
# ELK4 = biological target: T7, ELK4 (Homo sapiens, UniProt P28324-2 1-405)
# T7 sequence: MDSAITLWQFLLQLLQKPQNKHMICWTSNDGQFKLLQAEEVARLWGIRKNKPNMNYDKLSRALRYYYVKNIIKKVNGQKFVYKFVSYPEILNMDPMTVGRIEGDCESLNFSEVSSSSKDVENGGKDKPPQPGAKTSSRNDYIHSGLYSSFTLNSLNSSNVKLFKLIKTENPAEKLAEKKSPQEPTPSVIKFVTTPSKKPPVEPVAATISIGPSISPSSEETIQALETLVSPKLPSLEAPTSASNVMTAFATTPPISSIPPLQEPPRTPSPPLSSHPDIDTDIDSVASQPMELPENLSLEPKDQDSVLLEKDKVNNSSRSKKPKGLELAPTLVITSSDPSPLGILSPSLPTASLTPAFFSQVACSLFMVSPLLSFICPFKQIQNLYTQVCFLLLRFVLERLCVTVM
# Procedure, shortened: as §1
# ETV2 = biological target: T8, ETV2 (Homo sapiens, UniProt O00321 1-342)
# T8 sequence: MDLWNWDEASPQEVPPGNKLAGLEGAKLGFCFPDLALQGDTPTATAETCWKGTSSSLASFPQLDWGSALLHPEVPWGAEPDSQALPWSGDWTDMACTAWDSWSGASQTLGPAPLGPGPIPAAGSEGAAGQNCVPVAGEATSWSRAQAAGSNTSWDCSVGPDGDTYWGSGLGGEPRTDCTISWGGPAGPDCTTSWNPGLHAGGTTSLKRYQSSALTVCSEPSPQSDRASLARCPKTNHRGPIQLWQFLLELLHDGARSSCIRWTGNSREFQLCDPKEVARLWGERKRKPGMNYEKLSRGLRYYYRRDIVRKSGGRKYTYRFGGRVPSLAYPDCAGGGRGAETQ
# Procedure, shortened: as §1
# ELF3 = biological target: T9, ELF3 (Homo sapiens, UniProt P78545 1-371)
# T9 sequence: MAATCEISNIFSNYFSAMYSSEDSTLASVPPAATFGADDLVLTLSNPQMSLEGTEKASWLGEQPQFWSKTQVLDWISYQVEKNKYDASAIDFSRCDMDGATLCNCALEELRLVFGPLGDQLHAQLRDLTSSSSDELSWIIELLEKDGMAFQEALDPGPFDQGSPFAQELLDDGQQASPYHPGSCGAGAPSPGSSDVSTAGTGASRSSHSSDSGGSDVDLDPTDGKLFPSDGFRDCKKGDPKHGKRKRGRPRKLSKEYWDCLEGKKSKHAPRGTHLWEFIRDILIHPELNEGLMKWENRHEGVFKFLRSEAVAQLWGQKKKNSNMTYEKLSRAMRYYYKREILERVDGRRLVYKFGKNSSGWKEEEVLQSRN
# Procedure, shortened: as §1
# ETV1 = ETV1 (Homo sapiens, UniProt P50549 1-477)
# Chain of ETV1 (P50549 whole entry): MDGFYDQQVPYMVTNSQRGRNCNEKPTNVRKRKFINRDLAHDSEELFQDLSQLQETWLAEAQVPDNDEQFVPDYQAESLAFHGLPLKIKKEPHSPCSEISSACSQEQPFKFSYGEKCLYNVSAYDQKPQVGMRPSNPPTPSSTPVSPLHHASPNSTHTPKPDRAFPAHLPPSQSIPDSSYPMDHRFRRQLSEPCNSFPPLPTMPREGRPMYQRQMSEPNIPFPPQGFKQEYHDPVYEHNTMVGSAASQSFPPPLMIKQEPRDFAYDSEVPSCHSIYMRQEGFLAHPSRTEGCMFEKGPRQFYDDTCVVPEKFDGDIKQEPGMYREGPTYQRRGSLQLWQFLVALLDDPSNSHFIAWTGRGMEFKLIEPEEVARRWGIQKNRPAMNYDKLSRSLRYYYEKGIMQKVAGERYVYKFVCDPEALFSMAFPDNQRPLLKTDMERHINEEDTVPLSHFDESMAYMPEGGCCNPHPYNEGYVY
# Procedure, shortened: as §1
# ERF = biological target: T10, ERF (Homo sapiens, UniProt P50548 1-548)
# T10 sequence: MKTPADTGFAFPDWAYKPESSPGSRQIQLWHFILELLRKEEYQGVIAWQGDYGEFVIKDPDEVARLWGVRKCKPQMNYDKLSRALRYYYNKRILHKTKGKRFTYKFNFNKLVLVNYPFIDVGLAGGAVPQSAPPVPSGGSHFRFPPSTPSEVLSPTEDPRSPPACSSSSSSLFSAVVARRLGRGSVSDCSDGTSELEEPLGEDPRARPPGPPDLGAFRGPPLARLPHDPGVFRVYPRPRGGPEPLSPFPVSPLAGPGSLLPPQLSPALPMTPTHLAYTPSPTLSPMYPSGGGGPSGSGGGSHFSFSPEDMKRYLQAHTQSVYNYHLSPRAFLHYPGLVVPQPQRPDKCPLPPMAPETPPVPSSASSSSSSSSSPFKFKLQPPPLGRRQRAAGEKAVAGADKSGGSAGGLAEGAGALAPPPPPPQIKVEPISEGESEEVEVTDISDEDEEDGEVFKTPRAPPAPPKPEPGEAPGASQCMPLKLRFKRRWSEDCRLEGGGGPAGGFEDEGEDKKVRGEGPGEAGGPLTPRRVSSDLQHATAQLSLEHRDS
# Procedure, shortened: as §1
# ETV7 = biological target: T11, ETV7 (Homo sapiens, UniProt Q9Y603 1-341)
# T11 sequence: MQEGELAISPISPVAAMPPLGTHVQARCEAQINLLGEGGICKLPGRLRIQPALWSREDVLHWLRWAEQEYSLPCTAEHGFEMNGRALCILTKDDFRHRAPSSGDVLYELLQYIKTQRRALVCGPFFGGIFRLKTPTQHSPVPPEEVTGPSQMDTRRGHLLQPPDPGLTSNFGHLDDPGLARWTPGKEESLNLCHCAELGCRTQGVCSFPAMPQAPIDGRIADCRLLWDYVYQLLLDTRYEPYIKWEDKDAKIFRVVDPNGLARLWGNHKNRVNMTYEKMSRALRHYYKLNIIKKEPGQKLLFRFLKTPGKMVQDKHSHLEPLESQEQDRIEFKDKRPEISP
# Procedure, shortened: as §1
# ETV3 = biological target: T12, ETV3 (Homo sapiens, UniProt P41162-2 1-143)
# T12 sequence: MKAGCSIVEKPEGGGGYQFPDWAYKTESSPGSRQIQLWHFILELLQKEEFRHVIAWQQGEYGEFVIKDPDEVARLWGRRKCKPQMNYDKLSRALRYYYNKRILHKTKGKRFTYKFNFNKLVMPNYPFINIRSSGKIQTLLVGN
# Procedure, shortened: as §1
# ETV6 = ETV6 (Homo sapiens, UniProt P41212 1-452)
# Chain of ETV6 (P41212 whole entry): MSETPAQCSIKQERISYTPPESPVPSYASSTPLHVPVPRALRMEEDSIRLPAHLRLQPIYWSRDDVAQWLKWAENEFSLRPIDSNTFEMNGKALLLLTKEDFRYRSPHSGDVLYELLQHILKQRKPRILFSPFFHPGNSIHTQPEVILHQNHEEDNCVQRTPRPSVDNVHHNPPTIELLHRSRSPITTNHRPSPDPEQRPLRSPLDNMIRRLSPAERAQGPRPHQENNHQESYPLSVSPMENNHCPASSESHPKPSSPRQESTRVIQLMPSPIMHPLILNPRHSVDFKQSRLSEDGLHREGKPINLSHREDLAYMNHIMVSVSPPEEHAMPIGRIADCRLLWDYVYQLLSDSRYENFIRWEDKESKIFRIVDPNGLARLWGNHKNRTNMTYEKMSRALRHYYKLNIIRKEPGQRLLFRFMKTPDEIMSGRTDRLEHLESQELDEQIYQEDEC
# Procedure, shortened: as §1
sequence,measurement,setting,value
GCACCT,binding signal,FLI1,"1.07 fold enrichment (6-mer frequency, TF over GST control)"
same,binding signal,ELK1,"1.01 fold enrichment (6-mer frequency, TF over GST control)"
same,binding signal,GABPA,"1.12 fold enrichment (6-mer frequency, TF over GST control)"
same,binding signal,ELF1,"1.16 fold enrichment (6-mer frequency, TF over GST control)"
same,binding signal,EHF,"1.18 fold enrichment (6-mer frequency, TF over GST control)"
same,binding signal,SPIB,"1.13 fold enrichment (6-mer frequency, TF over GST control)"
same,binding signal,ELK3,"1.05 fold enrichment (6-mer frequency, TF over GST control)"
same,binding signal,SPIC,"1 fold enrichment (6-mer frequency, TF over GST control)"
same,binding signal,ELF4,"1.13 fold enrichment (6-mer frequency, TF over GST control)"
same,binding signal,ELK4,"1.16 fold enrichment (6-mer frequency, TF over GST control)"
same,binding signal,ETV2,"1.25 fold enrichment (6-mer frequency, TF over GST control)"
same,binding signal,ELF3,"1.06 fold enrichment (6-mer frequency, TF over GST control)"
same,binding signal,ETV1,"1.1 fold enrichment (6-mer frequency, TF over GST control)"
same,binding signal,ERF,"1.29 fold enrichment (6-mer frequency, TF over GST control)"
same,binding signal,ETV7,"1.11 fold enrichment (6-mer frequency, TF over GST control)"
same,binding signal,ETV3,"1.13 fold enrichment (6-mer frequency, TF over GST control)"
same,binding signal,ETV6,"1.12 fold enrichment (6-mer frequency, TF over GST control)"
